In the library only some 3.3% were active in any assay of this set; here they are far more common.
PHOSPHO1 block: blocks human PHOSPHO1 phosphatase activity; 1.1% of 290,000 active; AID 1565; inhibition, % at 13.3 µM; recombinant PHOSPHO1, absorbance phosphatase assay; in the data active means inhibition above about 60%
Target sequence (Q8TCT1 whole entry, looked up): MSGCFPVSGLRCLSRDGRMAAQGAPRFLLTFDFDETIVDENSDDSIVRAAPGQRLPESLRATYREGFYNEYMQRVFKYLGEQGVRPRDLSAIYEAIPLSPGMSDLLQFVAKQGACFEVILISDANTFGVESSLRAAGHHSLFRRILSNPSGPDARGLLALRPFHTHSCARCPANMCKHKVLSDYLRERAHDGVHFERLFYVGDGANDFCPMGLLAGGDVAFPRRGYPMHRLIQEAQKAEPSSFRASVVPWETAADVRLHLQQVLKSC
Calb FLC: C. albicans growth modulation with fluconazole. growth inhibition, % (concentration not given with the values). C. albicans CaCi-2 (fluconazole-resistant clinical isolate) + fluconazole, Alamar Blue growth, 48 h. 0.57% of 300,000 active;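 active means growth inhibition above about 58% in most replicates, limit read from the data, passing the limit was not always enough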;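 further: all wells also contain fluconazole at 8 µg/ml as a sub-toxic cotreatment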
Cl transport mod: KCC2 (human) Cl- transport modulation; 2.2% of 190,000 active; KCC2 cells, thallium flux FluoZin-2 fluorescence; B-score of Tl+ flux slope (higher = more flux/activation; lower = inhibition) at 10 µM; Q9H2X9; AID 1456;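 active means thallium flux slope and its plate-corrected score both differing from the plate sample mean at a set confidence after two filtering rounds, in either direction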;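 further: slope of fluorescence scaled to starting intensity during 10 to 20 s after thallium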
Cardio protect: modulators protecting cardiomyocytes from myocardial damage. 0.63% of 360,000 active. protection from H2O2 cell death, % at 20 µM. H9c2 cardiomyocytes, H2O2 injury protection, ATPLite, 2 h. AID 588492;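 active means compounds giving at least 50% protection of heart cells from peroxide-induced death in the single-dose screen, raw or plate-pattern-corrected value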
Efflux pump inh: blocks antifungal efflux pumps in multiplex yeast assay | S. cerevisiae Candida pump triplex, Nile Red efflux | inhibition, % at 10 µM | 0.44% of 330,000 active;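 active means plate passing quality check with inhibition over a set limit, or well fluorescence over plate mean plus 4 SD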;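 further: Nile Red retained in pooled yeast measured as flow cytometry median fluorescence; higher means more Nile Red kept so more efflux inhibition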
Yeast cmpd fluor: counter-screen for efflux pump inhibitors: compound fluorescence | S. cerevisiae AD/pABC3, flow cytometry | 4% of 1,700 active | AID 588517 | fluorescence ratio to DMSO, % at 10 µM | shares compounds with Efflux pump inh;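 active means fluorescence ratio to DMSO above its plate's cutoff, the plate mean ratio plus 5 SD, cut at about 210% in these data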;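 further: unstained yeast with no Nile Red so the signal is compound autofluorescence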
Mdr1 pump inh: Candida Mdr1 efflux pump inhibition; shares compounds with Efflux pump inh; S. cerevisiae AD/CaMDR1, Nile Red efflux, flow cytometry; inhibition, % at 10 µM; 1% of 1,700 active; in the data active means inhibition above about 26%;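 further: higher means more Nile Red retained so more efflux inhibition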
CaCdr2 efflux inh: blocks the Candida albicans Cdr2 efflux pump in yeast; shares compounds with Efflux pump inh; S. cerevisiae AD/CaCDR2, Nile Red retention, flow cytometry; Nile Red retention ratio vs DMSO, % at 10 µM; 4% of 1,700 active; AID 588520; in the data active means Nile Red retention ratio vs DMSO above about 190%;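 further: higher ratio means more blocking of Cdr2 efflux of the dye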
CaCdr1 efflux inh: inhibitors of Candida albicans Cdr1 efflux pump; shares compounds with Efflux pump inh; S. cerevisiae AD/CaCDR1, Nile Red efflux, flow cytometry; inhibition, % at 10 µM; 1% of 1,700 active; AID 588522;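 active means inhibition above the screen-wide mean plus twice its standard deviation, cut at about 32% in these data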
A number is an active result; i = inactive; nt = no result shown.

SMILES | PHOSPHO1 block | Calb FLC | Cl transport mod | Cardio protect | Efflux pump inh | Yeast cmpd fluor | Mdr1 pump inh | CaCdr2 efflux inh | CaCdr1 efflux inh
CCOc1ncccc1C(=O)OCc1ccc(C(=O)OC)cc1 | i | i | i | i | 1.4 | i | i | i | i
O=C(CN1C(=O)CC(c2ccco2)Sc2ccccc21)NCc1ccc2c(c1)OCO2 (centres undefined) | i | i | i | i | 9.8 | i | i | i | i
COc1ccccc1CNC(=O)COc1ccccc1OC | i | i | i | i | 1.0 | i | i | i | i
CCNC(=S)N/N=C/c1ccco1 | i | i | i | i | i | nt | nt | nt | nt
COc1ccccc1NC(=O)C1CCN(S(=O)(=O)c2cccs2)CC1 | nt | nt | nt | i | 171.6 | i | i | i | i
COc1ccc(/C(O)=C2\C(=O)C(=O)N(CCN(C)C)C2c2cccc(OC)c2OC)cc1 (centres undefined) | i | i | i | i | 6.5 | i | i | i | i
COc1ccc(C(CCNCc2ccc(F)cc2)c2ccc(F)cc2)cc1 (centres undefined) | i | i | i | i | i | nt | nt | nt | nt
CC(C)c1ccc(OCC(=O)NC2CCCC2)cc1 | i | i | nt | i | 9.2 | i | i | i | i
CC(=O)Nc1cccc(NC(=O)c2ccccc2Cl)c1 | nt | nt | nt | i | nt | nt | nt | nt | nt
N#C/C(=C/c1ccc(Br)s1)C(=O)NCCc1c[nH]c2ccccc12 | i | i | i | i | 5.5 | i | i | i | i
CN(Cc1ccccc1)c1nccn2ccnc12 | nt | nt | nt | i | nt | nt | nt | nt | nt
CSc1cccc(NS(=O)(=O)c2cn(C)cn2)c1 | i | i | nt | i | 1.3 | i | i | i | i
Cc1ccc(-n2nc3c(=O)n(CC(=O)NCCc4cccs4)nc(C)c3c2C)cc1 | i | i | nt | i | i | i | i | i | i
CCOC(=O)C1=C(C)NC(C)=C(C(=O)OCC)C1c1ccc(C)o1 | i | i | i | i | i | nt | nt | nt | nt
CC(=O)c1ccc(OCC(=O)N2CCN(S(=O)(=O)c3ccc(C)cc3C)CC2)cc1 | i | i | nt | i | i | nt | nt | nt | nt
CCOc1ccccc1C(=S)NC1CCCCC1 | i | i | nt | i | i | nt | nt | nt | nt
Cc1ccc(-n2nc3c(=O)n(CCCC(=O)NCCN4CCN(C)CC4)nc(C)c3c2C)cc1 | i | i | nt | i | 5.4 | i | i | i | i
CN(C)c1ccc(C(=O)Nc2nc3c(s2)CCCC3)cc1 | i | i | i | i | i | nt | nt | nt | nt

Screens deposited in PubChem BioAssay by several laboratories.
